Among the data in the supplement of paper PMC9477273 are maximum fold change values, retold here.

The structures appear in SMILES notation.

For the experiment, the system named is DRIVER-selected RNA biosensor (aptazyme) pool. The experiment is described as follows: maximum fold change of ribozyme cleavage across biosensor pool versus no-compound control; higher = stronger biosensor response (ligand inhibits cleavage). Particulars: 10 µM. As for the experimental part:
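CleaveSeq: a pool of resynthesized hammerhead-ribozyme RNA biosensors (sTRSV scaffold with randomized loops, 1,730 sequences) was T7-transcribed at 37 °C for 15-30 min with a single compound at 10 µM. Cleaved and uncleaved products were counted by NGS, and fold change of cleavage was computed against the DMSO-only condition. The value is the maximum fold change of cleavage over all biosensors in the pool. About 255 compounds were tested individually.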
Regarding `O=Cc1cn(Cc2ccc(F)cc2Cl)c2ccccc12`, the maximum fold change turned out to be 3.
The result for `Cc1ccc(CNC(=O)CN2CC(c3ccccc3)CC2=O)cc1` (centres undefined) reads 3.05; that for `O=C(Cn1cnc2sc3c(c2c1=O)CCCC3)NCCCC(=O)N1CCC2(CC1)OCCO2`, 2.67.
Then `CN1CCN(Cc2csc3c2CCCC3)CC1`, with 3.66.
